# The campaign covered roughly 16,000 compounds. About 5,800 (36%) were called active. Roughly 23% stayed inconclusive and do not appear here. This is one part of the list. Unmarked numbers belong to inactive results. Calls follow the shape of the dose curve; as a rule, active = well fitted curve in the direction sought with a large enough effect; inconclusive = small, poorly fitted or top-dose-only effect, or effect the other way; inactive = no such curve, though single readings can be large or run the other way.
# Target: Cytochrome P450 2C19 (Homo sapiens) (UniProt P33261)
# Assay: Cytochrome panel assay with activity outcomes
# Conditions: recombinant CYP, pro-luciferin dealkylation, luminescence, p450-cyp2c19; series mostly up to 57.1 µM; activity, negative = inhibition: at the top concentration
# % is scaled to controls: 0 for no effect and ±100 for the full control effect.
# Chain of Cytochrome P450 2C19 (Homo sapiens) (P33261 whole entry, looked up): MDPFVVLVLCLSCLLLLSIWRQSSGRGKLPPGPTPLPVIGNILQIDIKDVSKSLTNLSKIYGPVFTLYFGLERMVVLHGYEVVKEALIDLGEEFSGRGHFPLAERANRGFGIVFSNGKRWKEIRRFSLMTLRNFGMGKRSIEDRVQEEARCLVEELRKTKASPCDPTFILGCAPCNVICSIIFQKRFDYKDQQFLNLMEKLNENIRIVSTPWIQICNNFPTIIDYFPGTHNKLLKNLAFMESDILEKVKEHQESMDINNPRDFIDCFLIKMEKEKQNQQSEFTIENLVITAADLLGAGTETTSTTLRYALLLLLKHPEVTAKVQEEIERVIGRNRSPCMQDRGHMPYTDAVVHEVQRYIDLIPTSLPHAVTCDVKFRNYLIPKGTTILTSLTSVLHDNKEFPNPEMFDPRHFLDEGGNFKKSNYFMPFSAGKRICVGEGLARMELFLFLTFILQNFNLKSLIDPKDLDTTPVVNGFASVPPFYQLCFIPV
Structure (SMILES),AC50,"activity, negative = inhibition"
NNC(=O)CCc1ccc2ccc3ccccc3c2c1,0.251 µM (active),
CN1CCN(c2ncncc2-c2ccc(N(C)C)cc2)CC1,10 µM (active),
Cc1ccc(CNCC(O)(c2ccc(F)cc2)c2ccc(F)cc2)cc1,11.2 µM (active),
CC(C)(C)C(=O)[C@H]([C@@H](c1ccccc1)N1CCOCC1)N1CCOCC1,,27.5% [at 11.4 µM]
Cc1ccc[n+](CC(=O)c2cc3ccccc3oc2=O)c1,,-0.3%
CCn1nccc1C(=O)Nc1nc2ccccc2n1CCN1CCCCC1,,-4.94%
COc1cc(OC)c(C2C(C(=O)O)c3ccccc3C(=O)N2C)cc1OC (stereo unspecified),,-21.6%
CN(C)Cc1ccccc1-c1nccc(N(C)Cc2ccco2)n1,,-17.9%
Cc1cccc(/C=N\Nc2cn[nH]c(=O)c2Cl)c1,10 µM (active),
Cc1nn(C)cc1CNC(=O)CCC(=O)O,,-3.78%
O=C(C1CCN(S(=O)(=O)c2cccc3nsnc23)CC1)N1CCN(c2ccccc2F)CC1,22.4 µM (active),
COC(=O)N1CCC2(CC1)CCN(C(c1ccccc1)c1ccccc1)CC2,,-44.4%
COc1ncc2nc(C)c(=O)n(CCc3ccccc3)c2n1,25.1 µM (active),
Cc1ccccc1-c1nc(CS(=O)CC(=O)NCCN2CCN(Cc3ccccc3)CC2)c(C)o1 (stereo unspecified),17.8 µM (active),
C[C@H](Oc1ccccc1)C(=O)N[C@@H]1C(=O)N2[C@@H]1SC(C)(C)[C@@H]2C(=O)O,,28.6% [at 25.6 µM]
CSc1nsc(SCc2ccc(Cl)cc2)n1,0.447 µM (active),
Nc1nc(-c2cccc([N+](=O)[O-])c2)cc(-c2cc(-c3cccc([N+](=O)[O-])c3)nc(N)n2)n1,,14.8% [at 11.4 µM]
O=C1CCCc2ccccc2N1Cc1cccc(Cl)c1,0.501 µM (active),
Cc1ccc2c(c1)N(CC(=O)NC1CCC(C)CC1)C(=O)CO2 (stereo unspecified),2.82 µM (active),

Structure (SMILES),AC50,"activity, negative = inhibition"
O=C1c2ccccc2NC(c2ccc3c(c2)OCO3)N1O (stereo unspecified),10 µM (active),
Cn1c(=O)c2c(n(Cc3ccccc3)c1=O)NC(=O)C2CC(=O)NCc1cccc(Cl)c1 (stereo unspecified),,13.5%
C[C@H](C(=O)O)c1cccc(Oc2ccccc2)c1,,6.23% [at 25.6 µM]
CS(=O)(=O)N1CCC2(CC1)CN(Cc1nccs1)C2,,-13.6%
COc1ccc(Cc2nnc(NC(=O)c3cccc([N+](=O)[O-])c3C)s2)cc1,,10.2%
S=C1SCN(Cc2ccccn2)CN1Cc1ccco1,2.24 µM (active),
CCC(=O)[C@@]1(C)[C@H](C)C[C@@H]2[C@@H]3CCC4=CC(=O)C=C[C@@]4(C)[C@H]3[C@H](O)C[C@]21C,inactive,
CN(NC(=O)NN)c1ncc(C(F)(F)F)cc1Cl,10 µM (active),
CO/N=C\[C@@H](C)[C@H](OCc1ccccc1)C(C)C,,2.64% [at 11.4 µM]
CCOc1nc(NCCN2CCOCC2)nc(Nc2ccc(C)cc2)n1,,-18.9%
O=C(O)CSCCc1ccccc1,,6.64% [at 11.4 µM]
O=C(O)CCSC1=NCCN1,,42% [at 11.4 µM]
O=C1C=C(NCC2CCCO2)C2(CCCCC2)O1 (stereo unspecified),,-39.1%
CC(C)(C)C(=O)Nc1ccnc(-c2cccnc2)n1,2.24 µM (active),
Cc1ncc([N+](=O)[O-])n1CC(C)O (stereo unspecified),,-22.3%
Cc1ccccc1S(=O)(=O)Oc1ccccc1C(=O)Oc1ccccc1,1.78 µM (active),
CN(C)c1ncc2ncc(=O)n(C3CC3)c2n1,,-21.5%
COc1cccc(/C=N/n2c(=S)n(C)c3cc(C)c(C)cc32)c1OC,2.24 µM (active),
CCn1ncc(/C=C/C(=O)NCc2cn(C)nc2C)c1C,,-1.07%

Structure (SMILES),AC50,"activity, negative = inhibition"
CCOC(=O)N/N=C1/C[C@@H](O)[C@@H](O)[C@@H]2[C@@H]3C(=O)N(Cc4ccccc4)C(=O)[C@H]3CC[C@@H]12,,11.9% [at 11.4 µM]
COc1ccc2[nH]cc(CCNc3ncncc3-c3ccccc3C(F)(F)F)c2c1,0.251 µM (active),
NS(=O)(=O)c1ccc(NCc2ccccc2OCc2ccccc2F)cc1,6.31 µM (active),
CN1c2ccccc2C(C)(C)C12C=Nc1c(cc(N3CCOCC3)c3ccccc13)O2 (stereo unspecified),3.55 µM (active),
NC(=O)c1nn(-c2ccccc2)c(=O)cc1O,,-3.79%
CC(=O)N[C@@H](c1ccccc1)[C@]1(C)C[C@H]1[C@@H](C)C(=O)Nc1ccc2ccccc2c1,0.398 µM (active),
COc1cccc(Cn2c(=O)c(-c3cccs3)nc3cnc(N4CCNCC4)nc32)c1,31.6 µM (active),
Cc1cc(C(=O)N[C@@H](c2ccccc2)[C@]2(C)C[C@H]2[C@@H](C)C(=O)Nc2ccc3ccccc3c2)n(C)n1,10 µM (active),
Clc1ccc2c(NCCNc3ccnc4cc(Cl)ccc34)ccnc2c1,,-22.5% [at 11.4 µM]
Cc1c(Cl)cccc1NC(=O)CN1CCC(C(O)(c2ccccc2)c2ccccc2)CC1,11.2 µM (active),
CCCCCCOC(=O)C(C#N)c1nc2ccccc2nc1N1CCN(CC)CC1 (stereo unspecified),8.91 µM (active),
O=c1onc2cnc3ccccc3n12,,-36.2%
CC(C)N=c1scc(-c2ccco2)n1/N=C/c1ccc(O)c(O)c1,7.94 µM (active),
Cc1ccc(S(=O)(=O)N=Nc2c(O)[nH]c3cc(O)c(C(=O)O)cc23)cc1,,38.4% [at 11.4 µM]
Cc1ccc(Nc2nc(Cl)nc(N(C)C#N)n2)cc1,25.1 µM (active),
O=S(=O)(c1ccccc1)N1CN2CN(C1)CN(S(=O)(=O)c1ccccc1)C2,,-18.2% [at 11.4 µM]
C#CCn1c(S(=O)(=O)Cc2ccc(OC)cc2)nc(-c2ccccc2)c1-c1ccccc1,2.24 µM (active),
Cc1ccc(S(=O)(=O)c2nc(S(=O)(=O)c3ccc(C)cc3)c(NCc3ccco3)s2)cc1,8.91 µM (active),
